These results are taken from publication PMC7819943, “Rice protein-binding microarrays: a tool to detect cis-acting elements near promoter regions in rice”.

The full ranking holds about 39,000 sequences; the median of “fluorescence intensity (a.u.)” is about 4,300, and the highest 2% start at about 39,000. The full list was thinned out, with the highest values kept by preference.

The test deals with T1, OsSMF1 (Oryza sativa, UniProt Q6ZLB0 1-436).
T1 sequence: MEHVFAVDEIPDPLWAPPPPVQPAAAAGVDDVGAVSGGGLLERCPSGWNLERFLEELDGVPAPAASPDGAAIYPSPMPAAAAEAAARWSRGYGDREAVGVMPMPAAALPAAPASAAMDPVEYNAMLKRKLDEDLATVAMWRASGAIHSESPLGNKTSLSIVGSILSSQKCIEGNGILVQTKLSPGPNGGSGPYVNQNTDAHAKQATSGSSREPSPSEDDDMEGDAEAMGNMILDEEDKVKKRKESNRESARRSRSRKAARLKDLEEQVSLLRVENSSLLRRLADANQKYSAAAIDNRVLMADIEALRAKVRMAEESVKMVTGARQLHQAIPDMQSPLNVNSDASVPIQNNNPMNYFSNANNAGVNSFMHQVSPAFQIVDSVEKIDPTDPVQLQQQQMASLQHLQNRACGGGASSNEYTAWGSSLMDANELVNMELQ
Briefly: protein-binding microarray (RPBM); PBS, 2% BSA, 51.3 ng/ul salmon testes DNA, 50 uM zinc acetate, 200 nM TF, 25 C, 1 h; high values mean tight binding. The note with it: protein: recombinant; tags: N-terminal polyhistidine and DsRed monomer fusion (pET32a); chain copies: 2; label: CyDye5-dUTP incorporated in the synthesized complementary strand; 3' TTTTT single-stranded linker to array surface; dsDNA, one strand shown. The gist of the method: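 Using Ni–NTA, transcription factors fused N-terminally to polyhistidine and DsRed were purified after expression in E. coli BL21-CodonPlus. These were incubated at 200 nM with a blocked, double-stranded custom Agilent array for 1 h at 25 °C in a buffer containing 50 µM zinc acetate, and the array was washed. The binding signal is per-feature fluorescence intensity (arbitrary units) on an Axon 4000B scanner.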
Consider “TGGATATACATATGCCATGTCGATTTTGTGCCGAAGTGGACGGAGTCACCTAGTGCAG”, for which the binding signal was 3330 fluorescence intensity (a.u.). As to “AGCCTTGTCATGTAAACCTATCCTTTTGAGACACGTGCGTCGGAGTCACCTAGTGCAG”, the binding signal was 5780 fluorescence intensity (a.u.).

“GTCCAATTTAATGCTGACGTTGCTGATGGAATGCCGTGGACGGAGTCACCTAGTGCAG”: the binding signal is 10500 fluorescence intensity (a.u.).

For the sequence “GATCGAGCGGCAGGCCAGCAGTAACCTGGCCGAGAAGTTGCGGAGTCACCTAGTGCAG”, the binding signal is 64500 fluorescence intensity (a.u.). On to “GGTGTGGAGGGGTTGGACCAGAGCACGACGACGGCGAGGACGGAGTCACCTAGTGCAG”, for which the binding signal was 45100 fluorescence intensity (a.u.). In the case of “CCCGCCGCGCCGCGTCCCGGCCACCGCGCCGCCCGCCGCGCGGAGTCACCTAGTGCAG” it was 4250 fluorescence intensity (a.u.). For “AAGAGACCTGTTTATTAGCGTCACTGACAGTCGTTGTCACCGGAGTCACCTAGTGCAG”, the binding signal is 3660 fluorescence intensity (a.u.). In the case of “AACTCCGAGCGTTGCTATGGGAGTTCCGTAAAATAGTAATCGGAGTCACCTAGTGCAG” it was 39300 fluorescence intensity (a.u.).

Take “GCATAAATGATGTGTTTCTGAATCCAATTACACACATGATCGGAGTCACCTAGTGCAG”: the binding signal is 5020 fluorescence intensity (a.u.). As to “TGCATCACACGTACACATCTATCCATCGATCCAGTCCGCCCGGAGTCACCTAGTGCAG”, the binding signal was 4610 fluorescence intensity (a.u.). In the case of “AACAAAAGTTGTTTTGACTCACGCGGTGGCTGTTGTCTGTCGGAGTCACCTAGTGCAG” it was 6340 fluorescence intensity (a.u.); in that of “AATTACATAATTTTAATACGAAGATGAATGATCAAATATACGGAGTCACCTAGTGCAG”, 56600 fluorescence intensity (a.u.).

Regarding “CGCTGCTGAGTGCTGACTCCTTCGCCCTCCTCCTCACTTTCGGAGTCACCTAGTGCAG”, the binding signal was 7650 fluorescence intensity (a.u.). Then “TTAGTGCATGCTGCTAACTAAATACACGTAGCTTGTTGATCGGAGTCACCTAGTGCAG”, with 3310 fluorescence intensity (a.u.). In the case of “GAATTGCCACGTAGGCGCCACGTCATATGAAGACCGAGTCCGGAGTCACCTAGTGCAG” it was 45500 fluorescence intensity (a.u.); in that of “TTTGCCTACTCATCACCACATGTATAAAGTGTAAACTTTACGGAGTCACCTAGTGCAG”, 5240 fluorescence intensity (a.u.); in that of “CGCGGCAGATCCGCTGGTTGTGGCGGCGTCAGCGGTAGCCCGGAGTCACCTAGTGCAG”, 4030 fluorescence intensity (a.u.). In the case of “CAACAGCAGCAGCTACAACGCGGCATCCATGGCCGCCGCGCGGAGTCACCTAGTGCAG”, the binding signal is 53300 fluorescence intensity (a.u.). In the case of “CATGGTATTGTTTGATGCCAACTGAATTGATACAATGTGACGGAGTCACCTAGTGCAG” it was 20500 fluorescence intensity (a.u.). In the case of “CTCCTCCTCCTCCAGACCTCCACGCGAGCGTGCCCCGGGGCGGAGTCACCTAGTGCAG” it was 4470 fluorescence intensity (a.u.).

In the case of “TGCATAAGTGTCCGTACCAGTACGGTCAGAGTGACATATGCGGAGTCACCTAGTGCAG”, the binding signal was 3770 fluorescence intensity (a.u.). Then “ACGTTTACTCCCAGTACACACAAGACACTACTAGCTTAGACGGAGTCACCTAGTGCAG”, with 3420 fluorescence intensity (a.u.); and “TTAACCCCGTCACGTCACCTCTCTCTCTCTCTACCGTCTCCGGAGTCACCTAGTGCAG”, with 9720 fluorescence intensity (a.u.). In the case of “GGGCGTTGCGGCCGTCACACGTGGTATGGGAGGGCGCCGCCGGAGTCACCTAGTGCAG” it was 5820 fluorescence intensity (a.u.); in that of “TTTGCCCATTTTATTCCCTTGCGTCATCCATTTACTGCTTCGGAGTCACCTAGTGCAG”, 13800 fluorescence intensity (a.u.); in that of “CCTCCTTTTCTTCTCCACGTATACAATCAGTCTAGTTGGACGGAGTCACCTAGTGCAG”, 5040 fluorescence intensity (a.u.). Take “ACCACTGTTTGTGGAGTGTGTGCACACACCACCTCCGATGCGGAGTCACCTAGTGCAG”: the binding signal was 3810 fluorescence intensity (a.u.). Then “GAAGTGTCCATATTGAGTCATTTGTCCATTTGCCCAGGCACGGAGTCACCTAGTGCAG”, with 4960 fluorescence intensity (a.u.); and “TTATACATGCTCACGTGGCTATGTCATTGCCCTGGGTGGGCGGAGTCACCTAGTGCAG”, with 12000 fluorescence intensity (a.u.); and “TTTGCGATGCTGACTGGTCTGAGAGCCTTGATCCGATGGTCGGAGTCACCTAGTGCAG”, with 44800 fluorescence intensity (a.u.). In the case of “CCATTCCCAAAAGCAAAGCGAACCTAAGCTCGCTTCGTCTCGGAGTCACCTAGTGCAG” it was 21000 fluorescence intensity (a.u.); in that of “TGATGGCGGCTTTAGGTGACATGCAGCATTAAGTGGCATGCGGAGTCACCTAGTGCAG”, 4460 fluorescence intensity (a.u.); in that of “GGCAATCATCTTGAAGCATATCAACCCAACCTGATGTTGTCGGAGTCACCTAGTGCAG”, 28100 fluorescence intensity (a.u.). In the case of “TCTCCATAAGAGCACCCACCAACTCAGCCTCTCCTCCCATCGGAGTCACCTAGTGCAG” it was 3340 fluorescence intensity (a.u.); in that of “TTTCTCTGAACGACCGGCCACGTTAAACTAAGGCCAAGTCCGGAGTCACCTAGTGCAG”, 65500 fluorescence intensity (a.u.).

Turning to “CAGTGACTCCTCTCCTACGTAGGCGCCACGTCAGCAAAACCGGAGTCACCTAGTGCAG”, the binding signal was 20900 fluorescence intensity (a.u.). In the case of “TCCCTCCCTCCGCCGCGCCACGCCCACCCACGCATCCATCCGGAGTCACCTAGTGCAG” it was 4110 fluorescence intensity (a.u.). In the case of “GAGAGAATCTTGGAACGATTAGTAGTACATAAAGTAGAATCGGAGTCACCTAGTGCAG” it was 3650 fluorescence intensity (a.u.). In the case of “CGTGCACGTGTTCACCGGAGGTGCTCGTCAGCAAAGCAGGCGGAGTCACCTAGTGCAG”, the binding signal is 6000 fluorescence intensity (a.u.). Then “ATACACACATATCCGCGCCATTATAAATTTGACAGCATTTCGGAGTCACCTAGTGCAG”, with 3440 fluorescence intensity (a.u.); and “GTGGAGTGCGGTGGACGGAGCGGCGGGGCGGGGCGGTCAGCGGAGTCACCTAGTGCAG”, with 6720 fluorescence intensity (a.u.); and “GTGTCATTTCATTCACTGGTCGGCTATATCTGGGCATATGCGGAGTCACCTAGTGCAG”, with 53800 fluorescence intensity (a.u.).

In the case of “CTCCTCTCCCGCGCGCCACGCCCTCCCTCCCCTTCCCCTTCGGAGTCACCTAGTGCAG”, the binding signal was 4060 fluorescence intensity (a.u.). For “GGCGGCGGGTGGAGGGACGCCCGCTGAATCCGCCACCGGTCGGAGTCACCTAGTGCAG”, the binding signal was 3170 fluorescence intensity (a.u.).
